# Tested on: not listed separately
# Experiment: compounds binding Alexa647 anti-His antibody – biochemical, small-molecule microarray, 635 nm fluorescence, artefact control for SMM control protein annotation, primary screen (AID 1128);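 further: score merges feature fluorescence with signal-to-noise for each printed compound spot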
# Settings: higher = more signal
row,Structure (SMILES),composite z-score
1,Cn1c(=O)n2n(c1=O)[C@H]1[C@H](O)[C@@H]3O[C@@H]3C(=O)[C@H]1CC2,-0.0542
2,O=C1C[C@@H](O)[C@@H](O)[C@@H]2[C@@H]3C(=O)N(C[C@@H]4CCCO4)C(=O)[C@@H]3CC[C@@H]12,0.318
3,COc1ccc(O[C@H]2C=C[C@@H](c3ccccc3)O[C@@H]2CON=C2[C@H]3CCn4c(=O)n(-c5ccccc5)c(=O)n4[C@H]3[C@H](O)[C@@H]3O[C@H]23)cc1,-0.444

# Tested on: Human papillomavirus type 1a E7 protein (residues 1-88)
# Experiment: HPV1a E7 small-molecule binders, primary screen, biochemical, small-molecule microarray, residues 1-88, 635 nm (AID 1129)
# Settings: small-molecule microarray binding, fluorescence 635 nm; higher = more signal
row,Structure (SMILES),composite z-score
1,CC(C)CCN1CCc2nc(COc3ccccc3)c3c(c2C1)CO[C@@H](C)C3,0.132
2,O=C(NN=C1C[C@@H](O)[C@@H](O)[C@@H]2[C@@H]3C(=O)N(Cc4ccccc4)C(=O)[C@@H]3CC[C@@H]12)OCc1ccccc1,-0.0375
3,CO[C@@H]1COC(=O)[C@@H](C)COC(=O)[C@@H](C)NC(=O)CC=C[C@@H]1C,-0.727
4,CO[C@@H]1COC(=O)CC=C[C@@H](C)[C@@H]2C=C[C@H](O)[C@@H](COC(=O)CC=C[C@H]1C)O2,-1.07
5,COC(=O)[C@@H]1CC[C@H](C)[C@@H](c2ccc(C)cc2)N1C(=O)c1ccc(C=NO[C@H](C)c2cn([C@H](CO)Cc3ccccc3)nn2)cc1,1.04
6,CCC=CCCC(OC(=O)c1ccc(Br)cc1)C1=CCCCC1=O (centres undefined),1.17
7,CO[C@H]1COC(=O)[C@@H](C)COC(=O)[C@H](COCc2ccccc2)NC(=O)CC=C[C@H]1C,-1.02
8,CCOC(=O)CCN1C(=O)[C@H]2[C@H]3[C@H](O)[C@H](O)CC(=NOCC(C)C)[C@H]3CC[C@H]2C1=O,-0.204
9,C#CCCCON=C1C[C@@H](O)[C@@H](O)[C@@H]2[C@@H]3C(=O)N(CC)C(=O)[C@@H]3CC[C@@H]12,0.63
10,CON=C1[C@H]2CCn3c(=O)n(-c4ccccc4)c(=O)n3[C@H]2[C@H](O)[C@@H]2O[C@H]12,0.574
11,CC(C)=CCCC(C)=CCON=C1C[C@@H](O)[C@@H](O)[C@@H]2[C@@H]3C(=O)N(C(C)(C)C)C(=O)[C@@H]3CC[C@@H]12,0.494
12,CC(C)(C)N1C(=O)[C@H]2[C@H]3[C@H](O)[C@H](O)CC(=O)[C@@H]3CC[C@H]2C1=O,0.237
13,CC(=O)OC[C@H]1O[C@H](CC=NO[C@H](C)c2cn([C@H](CO)Cc3ccccc3)nn2)C=C[C@@H]1OC(C)=O,0.777
14,C=Cc1ccc([C@H]2N[C@H](C(=O)O)CC[C@@H]2C)cc1,-1.47
15,O=C(C=Cc1ccc2c(c1)OCO2)c1ccc(F)cc1,-0.575
16,C[C@@H]1CC[C@H]2C(=O)O[C@@H](Cc3ccccc3)CN2[C@H]1c1ccc(Br)cc1,0.688
17,C=CC1=C[C@H](O)[C@@H]2O[C@@H]2C12OCCCO2,0.661
18,CCN1C(=O)[C@H]2[C@H]3[C@H](O)[C@H](O)CC(=NO[C@@H](C)c4cn([C@H](CO)Cc5ccccc5)nn4)[C@@H]3CC[C@H]2C1=O,1.11

row,Structure (SMILES),composite z-score
1,CCOC(=O)[C@H](Cc1ccccc1)NC(=O)CCC1CC(OC(=O)NCc2ccc3c(c2)OCO3)CC2(CCCC(COC(=O)NCCC(C)C)O2)O1 (some centres undefined),0.57
2,O=C1[C@H]2[C@H]3[C@H](O)[C@H](O)CC(=NOC[C@@H](O)COCc4ccco4)[C@H]3CC[C@H]2C(=O)N1C[C@@H]1CCCO1,0.225
3,CC(C)=NO[C@H](C)c1cn([C@H](CO)Cc2ccccc2)nn1,0.464
4,O=C1CCCC=C1C(O)CCCCBr (centres undefined),0.466
5,COC(=O)CC=C[C@@H](C)[C@@H](C=NOC[C@@H](O)[C@H]1O[C@@H]2OC(C)(C)O[C@@H]2[C@H]1O)NS(=O)(=O)c1ccc(C)cc1,0.607
6,CCOC(=O)[C@H](Cc1ccccc1)NC(=O)CCC1CC(OC(=O)NCCc2ccc(F)cc2)CC2(CCCC(COC(=O)NCc3ccccc3)O2)O1 (some centres undefined),1.04
7,COC(=O)CC=C[C@@H](C)[C@@H](C=NOC(C)CN1CCCc2nc(C)c(C)cc21)OC (some centres undefined),0.464
8,O=C1CCCC=C1C(O)CCOC(c1ccccc1)(c1ccccc1)c1ccccc1 (centres undefined),-0.228
9,C[C@@H]1C=CCC(=O)OC[C@H]2O[C@@H](C=C[C@@H]2O)[C@H](C)C=CCC(=O)OC1,-0.813
10,CO[C@@H]1C=CCC(=O)N[C@@H](C)C(=O)OC[C@@H](OC)[C@H](C)CCCC(=O)OC[C@H]1C,-1.64
11,Cc1ccc(S(=O)(=O)OC[C@H]2CN3[C@H](c4ccc(Br)cc4)[C@@H](C)CC[C@H]3C(=O)O2)cc1,0.269
12,CC(C)=CCCC(C)=CCON=C1C[C@@H](O)[C@@H](O)[C@@H]2[C@@H]3C(=O)N(C4CCCCC4)C(=O)[C@@H]3CC[C@@H]12,0.0286
13,O=C1C=C[C@@H](O)[C@@H]2[C@@H]3C(=O)N(C[C@@H]4CCCO4)C(=O)[C@@H]3CC[C@@H]12,0.686
14,CCOC(=O)[C@H](CC(C)C)NC(=O)CCC1CC(OC(=O)NCc2cccc3ccccc23)CC2(CCCC(COC(=O)NCCCN3CCCC3=O)O2)O1 (some centres undefined),1.06
15,Cc1ccc(S(=O)(=O)N[C@H]2COC(=O)CC=C[C@@H](C)COC(=O)CC=C[C@@H]2C)cc1,-0.408
16,Cn1c(=O)n2n(c1=O)[C@H]1[C@H](O)[C@@H]3O[C@@H]3C(=O)[C@H]1CC2,0.827
17,O=C1C[C@@H](O)[C@@H](O)[C@@H]2[C@@H]3C(=O)N(C[C@@H]4CCCO4)C(=O)[C@@H]3CC[C@@H]12,0.476
18,COc1ccc(O[C@H]2C=C[C@@H](c3ccccc3)O[C@@H]2CON=C2[C@H]3CCn4c(=O)n(-c5ccccc5)c(=O)n4[C@H]3[C@H](O)[C@@H]3O[C@H]23)cc1,1.05
